# Results published in PubChem BioAssay (NCATS).
# Values without a mark were called inactive. Records with an inconclusive call do not appear. Calls of active or inactive are those of the source. Unless noted, the call rests on the fitted dose curve; in most records, active means well fitted curve in either direction with a large enough effect (not every such curve was filed as active); inconclusive means small, poorly fitted or top-dose-only effect, or another doubt; inactive means flat fitted curve, though single readings scatter. Residues, ends and D or L forms follow the SMILES beside them.
# Assays:
# [1] = biological target: Lysosomal acid glucosylceramidase (Homo sapiens) (UniProt P04062); test: Glucocerebrosidase-p2 (AID 348; in the data active means potency below about 10 µM; further: potency means the concentration at half of the fitted maximal effect); details: purified GBA, blue fluorogenic substrate, 40 min
# Lysosomal acid glucosylceramidase (Homo sapiens), sequence (P04062 whole entry, looked up): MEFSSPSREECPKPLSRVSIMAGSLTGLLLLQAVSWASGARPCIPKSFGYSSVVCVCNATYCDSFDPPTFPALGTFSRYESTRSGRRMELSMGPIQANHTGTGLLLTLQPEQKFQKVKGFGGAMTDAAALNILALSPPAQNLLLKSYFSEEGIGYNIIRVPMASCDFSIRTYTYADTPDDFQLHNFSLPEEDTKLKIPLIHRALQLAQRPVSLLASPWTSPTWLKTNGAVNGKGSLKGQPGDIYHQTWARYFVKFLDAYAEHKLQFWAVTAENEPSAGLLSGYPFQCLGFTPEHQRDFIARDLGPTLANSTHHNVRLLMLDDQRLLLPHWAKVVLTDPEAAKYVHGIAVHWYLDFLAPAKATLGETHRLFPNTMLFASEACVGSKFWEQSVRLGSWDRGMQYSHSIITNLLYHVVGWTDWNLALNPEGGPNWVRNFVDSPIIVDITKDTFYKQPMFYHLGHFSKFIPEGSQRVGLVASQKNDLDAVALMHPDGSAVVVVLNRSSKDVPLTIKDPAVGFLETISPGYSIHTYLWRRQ
# Outline: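 Normal human glucocerebrosidase (0.2 nM) with blue fluorogenic substrate (80 uM final) in citrate/phosphate pH 5.9 with 10mM sodium taurocholate, 0.01% tween-20; 40 min RT, NaOH/glycine stop; fluorescence Ex 365/Em 440; AC50 from a titration from 0.6 nM upwards.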
# [2] = AP1 Signaling Pathway (AID 357); details: ME-180 AP-1-bla reporter, EGF-induced, beta-lactamase ratio, 5 h; at 7.69 µM (top of the series) unless noted; further: on the % scale 0 is the no-effect control and ±100 the full control effect
# Outline: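 ME-180 cells with beta-lactamase reporter under AP-1 response element, stimulated with EC50 EGF; compounds tested in titration series, 5 h at 37 °C. CCF4 substrate added 2.5 h at room temperature; 460/530 nm emission ratio gave %activity and AC50.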
# [3] = NFAT Signaling Pathway (AID 444); details: Jurkat NFAT-bla M1, carbachol, beta-lactamase ratio, 5 h; at 7.69 µM (top of the series) unless noted;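 further: carbachol stimulus at about its EC50 of 1 µM final; on the % scale 0 is the no-effect control and ±100 the full control effect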
# Outline: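 Jurkat cells carrying an NFAT-driven β-lactamase reporter and co-transfected muscarinic M1 receptor were treated with compound plus carbachol (1 uM final, an EC50 level) for 5 h at 37 °C. CCF4 loading followed for 1 h at RT; 460/530 nm ratio gave %activity.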
# [4] = Stat Signaling Pathway (AID 446); details: ME-180 (cervical carcinoma) SIE beta-lactamase reporter, IL-6 stimulated, 5 h; at 7.69 µM (top of the series) unless noted;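 further: ME-180 cervical cancer cells given 40 pM IL-6 alongside compound; SIE-controlled beta-lactamase reporter measured as 460/530 nm FRET emission ratio; on the % scale 0 is the no-effect control and ±100 the full control effect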
# Outline: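 FRET read-out (405 nm excitation, 460/530 nm emission) of a beta-lactamase reporter under a STAT-inducible element in ME-180 cervical carcinoma cells. Cells with compound receive 40 pM IL-6 for 5 h. Values are normalised to AC90 stimulation and AC90 JAK-inhibitor controls.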
# [5] = biological target: Glucocorticoid receptor (Homo sapiens) (UniProt P04150); test: GR-GFP Redistribution (AID 450;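 active means compounds whose dose series gives a full or clear partial fitted curve of increased nuclear translocation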; further: potency means the concentration at half of the fitted maximal effect); details: U2OS GR-GFP nuclear translocation, laser cytometry, 2 h
# Glucocorticoid receptor (Homo sapiens), sequence (P04150 whole entry, looked up, the tested form may be a part): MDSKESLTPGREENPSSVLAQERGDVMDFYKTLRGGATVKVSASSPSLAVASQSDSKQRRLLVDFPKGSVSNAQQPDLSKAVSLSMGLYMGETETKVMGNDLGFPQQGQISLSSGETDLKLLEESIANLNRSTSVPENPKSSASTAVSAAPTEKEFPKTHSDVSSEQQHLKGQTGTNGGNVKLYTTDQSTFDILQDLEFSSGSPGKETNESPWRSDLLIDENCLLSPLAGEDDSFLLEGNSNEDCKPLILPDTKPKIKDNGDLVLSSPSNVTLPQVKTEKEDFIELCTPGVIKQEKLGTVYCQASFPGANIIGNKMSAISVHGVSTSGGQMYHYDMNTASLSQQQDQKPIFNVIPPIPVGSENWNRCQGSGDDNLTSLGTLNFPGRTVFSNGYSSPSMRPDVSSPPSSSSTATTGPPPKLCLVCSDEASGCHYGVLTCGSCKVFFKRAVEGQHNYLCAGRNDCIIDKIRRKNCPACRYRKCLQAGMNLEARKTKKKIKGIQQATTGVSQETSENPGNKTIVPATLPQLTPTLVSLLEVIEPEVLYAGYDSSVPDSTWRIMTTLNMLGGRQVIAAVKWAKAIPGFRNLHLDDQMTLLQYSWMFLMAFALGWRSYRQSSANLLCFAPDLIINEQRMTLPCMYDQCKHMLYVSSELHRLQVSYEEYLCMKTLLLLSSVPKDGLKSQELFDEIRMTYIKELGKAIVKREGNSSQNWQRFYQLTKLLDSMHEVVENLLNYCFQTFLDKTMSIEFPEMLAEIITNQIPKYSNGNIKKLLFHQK
# [6] = biological target: Glucocorticoid receptor (Homo sapiens) (UniProt P04150); test: GR-EFC Redistribution (AID 451; calls by dose curve; further: potency means the concentration at half of the fitted maximal effect); details: CHO-K1 GR-EFC translocation, beta-gal luminescence, 2 h
# Outline: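 CHO-K1 cells stably expressing nuclear-localized β-gal enzyme acceptor and GR fused C-terminally to the enzyme donor fragment; ligand-driven nuclear translocation restores β-gal by complementation. Compounds titrated up to 46 uM final, 2 h at 37 °C; luminescence read.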
# [7] = biological target: Mitogen-activated protein kinase 10 (Mus musculus) (UniProt Q61831); test: JNK3 AlphaScreen Assay (AID 530); details: JNK3 lysate, c-Jun phosphorylation; series mostly up to 11.4 µM;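 further: kinase came from lysate of stimulated human HepG2 cells; signal reports phosphorylation of biotinylated GST-cJun 1-79 at Ser73 with 10 µM ATP; on the % scale 0 is the no-effect control and ±100 the full control effect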
# Outline: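 Biotinylated GST-cJun(1-79) served as substrate for JNK3 in HepG2 lysates stimulated with IL-1beta and TNF-alpha. ATP was 10 uM final, pH 7.6. Ser73 phosphorylation was quantified by AlphaScreen (680 nm excitation).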
# [8] = biological target: 3',5'-cyclic-AMP phosphodiesterase 4B (Homo sapiens) (UniProt Q07343); test: qHTS Assay for Inhibitors of PDE-IV (AID 607; active means well fitted activation curve with a large enough effect in the main read-out, with a control signal flat, not every such curve was filed as active; further: % of control where 0% means no effect); details: HEK293 ACTOne CNG channel cells, membrane potential fluorescence; series mostly up to 22.9 µM
# 3',5'-cyclic-AMP phosphodiesterase 4B (Homo sapiens), sequence (Q07343 whole entry, looked up): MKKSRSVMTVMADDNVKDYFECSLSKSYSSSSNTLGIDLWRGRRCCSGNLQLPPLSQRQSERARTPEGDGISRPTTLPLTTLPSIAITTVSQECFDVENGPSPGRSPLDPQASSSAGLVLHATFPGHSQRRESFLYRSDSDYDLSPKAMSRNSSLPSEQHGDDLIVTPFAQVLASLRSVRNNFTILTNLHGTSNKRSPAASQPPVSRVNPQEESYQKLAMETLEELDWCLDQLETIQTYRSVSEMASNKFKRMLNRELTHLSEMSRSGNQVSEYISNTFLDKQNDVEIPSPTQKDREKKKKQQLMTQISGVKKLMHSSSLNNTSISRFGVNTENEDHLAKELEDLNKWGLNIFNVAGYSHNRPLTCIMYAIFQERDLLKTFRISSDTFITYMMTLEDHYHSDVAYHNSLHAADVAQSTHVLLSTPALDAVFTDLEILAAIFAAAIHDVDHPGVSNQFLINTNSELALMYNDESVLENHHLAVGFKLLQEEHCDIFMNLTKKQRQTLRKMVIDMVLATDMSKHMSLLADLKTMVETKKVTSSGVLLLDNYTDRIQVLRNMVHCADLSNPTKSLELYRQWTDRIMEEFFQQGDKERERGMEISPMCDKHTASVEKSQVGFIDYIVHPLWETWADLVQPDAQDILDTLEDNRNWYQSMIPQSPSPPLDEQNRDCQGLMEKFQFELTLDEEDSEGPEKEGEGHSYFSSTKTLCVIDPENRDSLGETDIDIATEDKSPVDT
# Outline: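 Cell-based read-out of cAMP via a modified cyclic nucleotide-gated channel and membrane potential dye (535/590 nm) in HEK293 cells expressing PDE4 endogenously. Compounds tested up to 22.9 uM final; 100 uM RO 20-1724 reference.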
# [9] = biological target: Cytochrome P450 2C9 (Homo sapiens) (UniProt P11712); test: qHTS Assay for Inhibitors and Substrates of Cytochrome P450 2C9 (AID 883; active means well fitted curve in the direction sought with a large enough effect; an effect the other way counts as inactive or inconclusive; further: potency means the concentration at half of the fitted maximal effect; nearly all actives have a fitted effect of over 60% in size); details: recombinant CYP2C9, luciferin-H luminescence, 60 min; series mostly up to 11.4 µM
# Cytochrome P450 2C9 (Homo sapiens), sequence (P11712 whole entry, looked up): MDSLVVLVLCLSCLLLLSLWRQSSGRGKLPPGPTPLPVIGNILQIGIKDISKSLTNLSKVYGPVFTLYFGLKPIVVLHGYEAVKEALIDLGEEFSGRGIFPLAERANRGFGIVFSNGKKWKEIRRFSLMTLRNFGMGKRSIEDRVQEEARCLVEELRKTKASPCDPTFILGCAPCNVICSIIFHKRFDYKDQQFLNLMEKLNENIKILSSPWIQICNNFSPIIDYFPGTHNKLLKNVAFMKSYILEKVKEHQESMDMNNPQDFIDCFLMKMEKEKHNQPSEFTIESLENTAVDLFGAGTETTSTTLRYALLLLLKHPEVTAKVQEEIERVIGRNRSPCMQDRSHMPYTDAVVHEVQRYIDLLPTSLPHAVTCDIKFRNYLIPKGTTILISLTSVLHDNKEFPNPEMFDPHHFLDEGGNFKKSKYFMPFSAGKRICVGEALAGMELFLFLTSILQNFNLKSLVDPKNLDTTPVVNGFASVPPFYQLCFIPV
# Outline: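 Human CYP2C9 (10nM) hydroxylated Luciferin-H (100uM, at its KM) to luciferin in 25mM KPO4. Compound was preincubated 10 min at 37C, then NADPH regeneration started a 60 min reaction at 37C. Luminescence was read after detection reagent, normalized to 57uM sulphaphenazole.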
# [10] = biological target: Cytochrome P450 3A4 (Homo sapiens) (UniProt P08684); test: qHTS Assay for Activators of Cytochrome P450 3A4 (AID 885; active means well fitted curve in the direction sought with a large enough effect; an effect the other way counts as inactive or inconclusive; further: nearly all actives have a fitted effect of over 65% in size); details: recombinant CYP3A4, Luciferin-PPXE luminescence, 60 min; series mostly up to 11.4 µM
# Cytochrome P450 3A4 (Homo sapiens), sequence (P08684 whole entry, looked up): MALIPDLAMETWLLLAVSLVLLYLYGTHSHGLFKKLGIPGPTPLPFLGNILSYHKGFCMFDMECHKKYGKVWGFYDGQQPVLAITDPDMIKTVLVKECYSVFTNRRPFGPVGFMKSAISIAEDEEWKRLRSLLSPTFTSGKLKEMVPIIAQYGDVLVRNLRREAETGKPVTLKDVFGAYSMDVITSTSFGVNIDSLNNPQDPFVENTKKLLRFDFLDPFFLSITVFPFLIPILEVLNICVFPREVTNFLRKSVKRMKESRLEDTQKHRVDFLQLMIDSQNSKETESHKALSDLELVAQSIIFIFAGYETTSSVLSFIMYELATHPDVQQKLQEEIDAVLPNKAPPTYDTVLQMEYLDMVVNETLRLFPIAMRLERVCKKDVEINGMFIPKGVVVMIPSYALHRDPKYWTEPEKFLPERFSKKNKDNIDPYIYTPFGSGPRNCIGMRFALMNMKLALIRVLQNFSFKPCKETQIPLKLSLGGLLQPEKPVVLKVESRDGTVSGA
# Outline: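 Luminescent readout of luciferin formed from 25 uM Luciferin-PPXE (KM level) by 20 nM CYP3A4 in 200 mM KPO4, with 60 min NADPH-driven reaction at room temperature after 10 min compound exposure. Ketoconazole (57 uM) defined 100% inhibition.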
# [11] = biological target: Cytochrome P450 2C19 (Homo sapiens) (UniProt P33261); test: qHTS Assay for Inhibitors and Substrates of Cytochrome P450 2C19 (AID 899; active means well fitted curve in the direction sought with a large enough effect; an effect the other way counts as inactive or inconclusive; further: potency means the concentration at half of the fitted maximal effect; nearly all actives have a fitted effect of over 60% in size); details: recombinant CYP2C19, luciferin-H EGE luminescence; series mostly up to 11.4 µM
# Cytochrome P450 2C19 (Homo sapiens), sequence (P33261 whole entry, looked up): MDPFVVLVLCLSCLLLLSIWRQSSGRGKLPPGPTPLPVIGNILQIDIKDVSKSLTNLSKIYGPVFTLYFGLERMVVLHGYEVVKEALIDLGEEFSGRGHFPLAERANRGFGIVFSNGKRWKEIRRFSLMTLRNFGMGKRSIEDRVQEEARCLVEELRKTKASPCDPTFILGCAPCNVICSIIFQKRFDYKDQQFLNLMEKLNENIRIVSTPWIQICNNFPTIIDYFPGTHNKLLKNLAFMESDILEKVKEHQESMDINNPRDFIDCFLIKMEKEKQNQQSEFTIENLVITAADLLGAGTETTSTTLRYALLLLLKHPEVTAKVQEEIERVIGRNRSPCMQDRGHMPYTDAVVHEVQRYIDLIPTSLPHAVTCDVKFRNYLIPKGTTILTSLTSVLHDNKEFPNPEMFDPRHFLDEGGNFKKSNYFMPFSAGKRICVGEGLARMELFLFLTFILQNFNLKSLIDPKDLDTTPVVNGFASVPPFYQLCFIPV
# Outline: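 Human CYP2C19 (5nM) with Luciferin-H EGE at 10uM (its KM) in 50mM KPO4 was preincubated with compound for 10 min at 37C. NADPH regeneration started a 60 min 37C reaction. Luciferin was read by luminescence, normalized to 57uM ketoconazole.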
Compound,Potency [1] [µM],"activity change, negative = inhibition [2] [%]","activity change, negative = inhibition [3] [%]","activity, negative = inhibition [4] [%]",Potency [5] [µM],Potency [6] [µM],Potency [7],Potency [8],Potency [9],Potency [10],Potency [11]
NC(=O)/N=C(\N)NC(=O)c1ccccc1,> 11.4,-2.56,8.99,2.37,> 46,> 9.22,inactive,inactive,–,–,–
CC1(C)CC(=O)C(C(c2cccc(O)c2O)C2C(=O)CC(C)(C)CC2=O)C(=O)C1,> 11.4,-0.68,2.55,1.05,> 46,> 9.22,inactive,inactive,–,–,–
O=C(O)C[C@@H](C(=O)O)C1c2ccccc2-c2ccccc21,> 11.4,-0.496,-1.69,-5.83,> 46,> 9.22,inactive,inactive,–,–,–
O=C(O)CN1C(=O)O[C@@H](c2ccccc2)C1=O,> 11.4,-1.65,11.5,-12.2,> 46,> 9.22,inactive,inactive,–,–,–
Cc1[nH]c(C)c(CN(C)C)c1CN(C)C,> 11.4,-2.51,-26.2,12.9,> 46,> 9.22,inactive,inactive,–,–,–
NC(=O)NOC[C@@H]1NC(=O)NC1=O,> 11.4,0.037,8.44,9.07,> 46,> 9.22,inactive,inactive,–,–,–
CC(=O)Nc1nc2ncc(C=O)nc2c(=O)[nH]1,> 11.4,-2.43,17.3,5.76,> 46,> 9.22,inactive,inactive,–,–,–
O=S1(=O)CCN(c2ccccc2CC(c2c[nH]c3ccccc23)c2c[nH]c3ccccc23)CC1,> 11.4,-12.9,-27.4,-20.7,> 46,> 9.22,inactive,inactive,3.16 µM (active),inactive,3.16 µM (active)
c1nnc(NCNc2nncs2)s1,> 11.4,12.8,7.13,-7.18,> 46,> 9.22,inactive,inactive,–,–,–
O=C(O)C1C(C(=O)O)C(C(=O)O)C1C(=O)O (stereo unspecified),> 11.4,-0.701,-1.31,0.791,> 46,> 9.22,inactive,inactive,–,–,–
O=C(O)c1cccc(C[C@H](Br)C(=O)O)c1,> 11.4,3.81,14.3,9.47,> 46,> 9.22,inactive,inactive,–,–,–
C(=Nc1ccc2c(c1)Cc1ccccc1-2)c1ccccn1,> 11.4,-0.541,1.45,0.131,> 46,> 9.22,inactive,inactive,–,–,–
FC(F)(F)c1nc2nc(Cl)c(Cl)nc2n1CCCN1CCOCC1,> 11.4,9.81,-3.79,2.08,> 46,> 9.22,inactive,inactive,2.51 µM (active),inactive,–
NC1(C(=O)NC2(C(=O)O)CCCC2)CCCC1 (HELM PEPTIDE1{[NC1(C(=O)[*:2])CCCC1].[O=C(O)C1(N[*:1])CCCC1]}$$$$V2.0),> 11.4,2.4,-2.57,8.97,> 46,> 9.22,inactive,inactive,–,–,–
Cc1ccc2nc(-c3ccc(NC(=O)c4ccc(N)cc4)c(S(=O)(=O)O)c3)sc2c1,> 11.4,-3.73,12.1,-11.4,> 46,> 9.22,inactive,inactive,–,–,–
C[n+]1cccc(/C=C\c2ccc3cccc(O)c3n2)c1,> 11.4,-0.115,10.1,3.53,> 46,> 9.22,inactive,inactive,–,–,–
O=C(O)c1cc(C(=O)O)cc(N2C(=O)c3ccccc3C2=O)c1,> 11.4,4.16,6.56,-2.79,> 46,> 9.22,inactive,inactive,–,–,–
